PI5P4Ka inh = qHTS for Inhibitors of phosphatidylinositol 5-phosphate 4-kinase (PI5P4K); Phosphatidylinositol 5-phosphate 4-kinase type-2 alpha (Homo sapiens), P48426; PI5P4Kalpha enzyme, ADP-Glo luminescence, 60 min; hits give low values; max response, %; 330,000 compounds, 1.2% hits; active = max response of -50% or lower; inconclusive = between -30% and -50%; inactive = -30% or higher; also: value at the top dose of about 77 µM; % is scaled to controls: 0 for no effect and ±100 for the full control effect
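Reactions run in 0.038 M HEPES pH 7.4, 0.28 mM EGTA, 0.1% CHAPS and 5% DMSO, with PI5P4Kalpha, substrate, compound and 5 microM ATP final, one hour at room temperature. Readout is ADP-Glo luminescence.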
BAZ2B inh = qHTS Assay for Inhibitors of BAZ2B; Bromodomain adjacent to zinc finger domain protein 2B (Homo sapiens), Q9UIF8; AlphaScreen BAZ2B-H3K14Ac peptide displacement; Potency, µM (top dose mostly 114 µM), for inactives: at the highest dose activity change, negative = inhibition, usual class: inhibitors; 360,000 compounds, 4.4% hits; AID 504333, 2011; also: potency is read from the fitted curve at half-maximal effect; % is scaled to controls: 0 for no effect and ±100 for the full control effect; nearly all actives have a fitted effect of over 60% in size
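Complex of BAZ2B and biotin-H3K14Ac (50 nM apiece) forms over 30 min at RT, then faces library compounds up to 110 uM for another 30 min; AlphaScreen beads added, 20 min dark incubation, luminescence read.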
HP1b chromo inh = HTS for Inhibitors of HP1-beta Chromodomain Interactions with Methylated Histone Tails; Chromobox protein homolog 1 (Homo sapiens), P83916; AlphaScreen HP1-beta / biotin-H3K9me3 peptide binding; Potency, µM (top dose mostly 114 µM), for the others: at the top dose activity change, negative = inhibition, hits mostly inhibitors; 390,000 compounds, 0.56% hits; also: potency is read from the fitted curve at half-maximal effect; nearly all actives have a fitted effect of over 70% in size
Target sequence (P83916 whole entry, looked up): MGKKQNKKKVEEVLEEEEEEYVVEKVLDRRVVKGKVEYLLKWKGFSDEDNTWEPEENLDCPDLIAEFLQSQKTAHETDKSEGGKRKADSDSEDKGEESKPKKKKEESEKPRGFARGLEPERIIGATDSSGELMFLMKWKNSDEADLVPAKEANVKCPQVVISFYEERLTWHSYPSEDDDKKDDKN
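Compound inhibition of the preformed complex between 50 nM HP1-beta and 50 nM biotinylated H3K9me3 peptide was read by AlphaScreen. Buffer was PBS pH 7.4 with 0.01% Tween-20. Incubations ran 30 min at room temperature, with 10 ug/mL donor/acceptor beads.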
PLK1 PBD inh = qHTS for Inhibitors of PLK1-PDB (polo-like kinase 1 - polo-box domain): Primary Screen; 360,000 compounds, 2.8% hits; AID 720504, 2013; Plk1 PBD binding of FITC phosphopeptide, fluorescence polarization; Potency, µM, for inactives: max response, negative = inhibition, actives largely listed as inhibitors; Serine/threonine-protein kinase PLK1 (Homo sapiens), P53350; also: potency is read from the fitted curve at half-maximal effect; series mostly up to about 57 µM; % is scaled to controls: 0 for no effect and ±100 for the full control effect; nearly all actives have a fitted effect of over 65% in size
G9a inh = qHTS Assay for Inhibitors of Histone Lysine Methyltransferase G9a; Histone-lysine N-methyltransferase EHMT2 (Homo sapiens), Q96KQ7; G9a H3K9 monomethylation, AlphaScreen, 2 h; Potency, µM (series often up to 102 µM), inactives show top-dose activity, negative = inhibition, most hits filed as inhibitors; 350,000 compounds, 8.8% hits; AID 504332, 2011; also: potency is read from the fitted curve at half-maximal effect; % is scaled to controls: 0 for no effect and ±100 for the full control effect; nearly all actives have a fitted effect of over 75% in size
Target sequence (Q96KQ7 913-1193 limits assumed): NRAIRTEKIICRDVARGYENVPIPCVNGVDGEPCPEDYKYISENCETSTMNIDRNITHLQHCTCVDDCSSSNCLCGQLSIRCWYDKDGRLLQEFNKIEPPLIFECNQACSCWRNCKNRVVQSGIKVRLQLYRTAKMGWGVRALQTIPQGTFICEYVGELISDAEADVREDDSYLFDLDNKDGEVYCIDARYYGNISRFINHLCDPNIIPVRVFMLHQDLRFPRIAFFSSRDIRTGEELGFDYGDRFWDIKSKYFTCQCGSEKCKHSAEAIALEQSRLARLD
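Enzyme 20 nM + cpd, 15 min RT; add b-H3K9 pep 500 nM / SAM 20 uM; 2 h RT; anti-H3K9me1 Ab 0.5 ug/mL + SA donor / anti-rabbit acceptor beads 20 ug/mL each, 10 min; AlphaScreen read.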
JMJD2A Tudor inh = qHTS Assay for Inhibitors of JMJD2A-Tudor Domain. Lysine-specific demethylase 4A (Homo sapiens), O75164. AlphaScreen JMJD2A-Tudor / H3K4me3 peptide binding. Potency, µM (top dose mostly 114 µM), for inactives: at the highest dose activity change, negative = inhibition, most hits filed as inhibitors. 390,000 compounds, 4.4% hits. AID 504339, 2011; also: potency is read from the fitted curve at half-maximal effect; % is scaled to controls: 0 for no effect and ±100 for the full control effect; nearly all actives have a fitted effect of over 50% in size
ME-1 growth = qHTS Assay for Compounds Blocking the Interaction Between CBF-beta and RUNX1 for the Treatment of Acute Myeloid Leukemia: ME-1 cellular proliferation; shares compounds with BAZ2B inh; ME-1 cell proliferation, ATP luminescence, 48 h; Potency, µM (top dose mostly 56.1 µM), for the others: at the highest dose activity change, negative = inhibition, hits mostly inhibitors; 140 compounds, 20% hits; AID 504370, 2011
The depositor's hits bear a star; ? = inconclusive; nt = no result given; ! = a repeat was not active; [ ] = remark or other dose. Most compounds without a hit are left out; they make up all but 12% or so of the library. Unless noted, calls follow the shape of the dose curve; as a rule, active = well fitted curve in the direction sought with a large enough effect; inconclusive = small, poorly fitted or top-dose-only effect, or another doubt; inactive = no such curve, though single readings can be large; an effect the other way counts as inactive or inconclusive.

SMILES	PI5P4Ka inh	BAZ2B inh	HP1b chromo inh	PLK1 PBD inh	G9a inh	JMJD2A Tudor inh	ME-1 growth
CC1(C(=O)NCc2ccccc2)CN(S(C)(=O)=O)CC(=O)N1CCc1ccccc1F (configuration not stated)	0.5	nt	nt	-8.2%	nt	nt	nt
c1cnc2c(c1)ccc1cccnc12	2.8	1.58µM*	30.9%	-26.7%	12.6µM*	7.94µM*	8.91µM*
O=c1c(-c2cc(O)c(O)c(O)c2)coc2cc(O)c(O)c(O)c12	nt	nt	nt	nt	-146.5%[2.33 µM]	nt	16.0%
O=C(CSc1nnc(NC2CCCCC2)s1)Nc1ccc(N2CCOCC2)cc1	nt	-35.1%	9.0%	-0.3%	17.5%[59 µM]	-11.4%	nt
c1ccc(-c2nnc(-c3ccccn3)nc2NC2CCCCC2)cc1	-0.1	1.78µM*	18.8%	0.0%	-3.9%	3.16µM*	7.08µM*
Oc1cccc(O)c1O	nt	nt	nt	nt	3.55µM*	nt	0.7%
O=C1OCC2OC(O)C(O)C(O)C2OC(=O)c2cc(O)c(O)c(O)c2-c2c(O)c(O)c3oc(=O)c4c(c(O)c(O)c5oc(=O)c2c3c54)-c2c1cc(O)c(O)c2O (configuration not stated)	nt	0.708µM*	nt	nt	?	nt	?
CC(Cc1c[nH]c2ccccc12)C(=O)O (configuration not stated)	0.9	44.7µM*	?	-10.2%	10µM*	25.1µM*	-10.4%[25.6 µM]
Nc1cccc(N)c1	nt	nt	nt	nt	nt	nt	-1.8%
COC(=O)c1cn(C(=O)c2ccc(OC)cc2)c2ccccc12	14.0	-5.0%	85.2%	-6.5%	101.1%	55.5%	nt
c1ccc(-c2n[nH]c(-c3ccccn3)n2)nc1	-10.2	0.708µM*	29.4%	-3.5%	?	1µM*	?
C=C1c2cccc(O)c2C(O)=C2C(=O)[C@]3(O)C(O)=C(C(N)=O)C(=O)[C@@H](N(C)C)[C@@H]3[C@@H](O)[C@H]12	-57.9*	3.55µM*	-8.4%	?	-160.4%[59 µM]	7.08µM*	-24.0%
O=[N+]([O-])c1ccc(N=Cc2sc3ccccc3c2O)cc1	5.3	-24.0%	14.2%	-12.0%	1.1%[59 µM]	-4.9%	nt
C=CCN(Cc1ccc(Cl)s1)C(=O)c1ccc(F)c(S(=O)(=O)N2CCOCC2)c1	-1.3	nt	21.0%	-2.6%	nt	-7.6%	nt
O=C(NCCc1ccccc1)c1cccc(Br)n1	nt	nt	nt	nt	-2.1%	nt	-12.9%
CCc1cccc(CC)c1NC(=O)Cn1nnc2sc3c(c2c1=O)CCCC3	nt	-0.6%	32.6%	nt	17.1%[59 µM]	-12.4%	nt
c1ccc(-c2ccc(-c3ccccn3)nn2)nc1	nt	2µM*	nt	nt	?	nt	17.8µM*
CC(C)=CC[C@@H](O)C1=CC(=O)c2c(O)ccc(O)c2C1=O	nt	nt	nt	nt	6.31µM*	nt	1.12µM*
c1ccc(-c2ccccn2)nc1	1.9	79.4µM*	68.2%	-5.3%	14.1µM*!	?	-12.7%
Cc1nc2ccc(NC(=S)N3CCOCC3)cc2nc1C	0.3	-30.3%	40.9%	-11.5%	44.7µM*	-15.6%	-13.6%
O=C(O)C[C@@H]1C(=O)O[C@@H]2C(COC(=O)c3cc(O)c(O)c(O)c3)O[C@@H](OC(=O)c3cc(O)c(O)c(O)c3)[C@@H](OC(=O)c3cc(O)c(O)c4c3[C@H]1[C@H](O)C(=O)O4)[C@H]2OC(=O)c1cc(O)c(O)c(O)c1 (some centres not stated)	nt	0.708µM*	nt	nt	?	nt	?
CCS(=O)(=O)N1CCc2cc(C(=O)NCc3ccc(Cl)cc3)ccc21	nt	-18.7%	39.1%	nt	-45.7%[59 µM]	-28.1%	nt
